# Results from PubChem BioAssay (NCATS).
# Unmarked numbers belong to inactive results. Records with an inconclusive call do not appear. Entries that show only a call come without a potency. Activity calls are given as the source filed them. Unless noted, calls follow the shape of the dose curve; as a rule, active = well fitted curve in the direction sought with a large enough effect; inconclusive = small, poorly fitted or top-dose-only effect, or another doubt; inactive = no such curve, though single readings can be large; an effect the other way counts as inactive or inconclusive.
# How the values were obtained:
# [1] = target: Cytochrome P450 1A2 (Homo sapiens) (UniProt P05177); assay: p450-cyp1a2 (AID 410; calls by dose curve; also: potency is read from the fitted curve at half-maximal effect)
# Outline: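 Inhibition was calculated relative to 57 uM furafylline (full inhibition). The reaction used human CYP1A2 at 20nM with Luciferin-ME at its Km, 100uM, driven by an NADPH-regenerating system for 60 min at room temperature.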
# [2] = target: Glucocorticoid receptor (Homo sapiens) (UniProt P04150); assay: GR-GFP Redistribution (AID 450;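 active = compounds whose dose series gives a full or clear partial fitted curve of increased nuclear translocation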; also: potency is read from the fitted curve at half-maximal effect); conditions: U2OS GR-GFP nuclear translocation, laser cytometry, 2 h
# [3] = target: Glucocorticoid receptor (Homo sapiens) (UniProt P04150); assay: GR-EFC Redistribution (AID 451; calls by dose curve; also: potency is read from the fitted curve at half-maximal effect); conditions: CHO-K1 GR-EFC translocation, beta-gal luminescence, 2 h
# Outline: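 Translocation of GR-ED fusion to nuclear EA restores b-gal, read by luminescence after 1 h room-temperature detection. Engineered CHO-K1 biosensor cells, 1,000/well, exposed 2 h at 37 C to titrations up to 46 uM final.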
# [4] = target: 3',5'-cyclic-AMP phosphodiesterase 4B (Homo sapiens) (UniProt Q07343); assay: qHTS Assay for Inhibitors of PDE-IV (AID 607; active = well fitted activation curve with a large enough effect in the main read-out, with a control signal flat, not every such curve was filed as active)
# Outline: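 Live HEK293 cells with a modified cyclic nucleotide-gated (CNG) channel report intracellular cAMP via membrane-potential dye fluorescence (ex 535/em 590 nm). Endogenous PDE-IV was targeted. Compounds were tested at up to 22.9 uM final; RO 20-1724 100 uM served as control.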
# [5] = target: Cytochrome P450 2D6 (Homo sapiens) (UniProt P10635); assay: qHTS Assay for Inhibitors and Substrates of Cytochrome P450 2D6 (AID 891); also: nearly all actives have a fitted effect of over 60% in size; also: potency is read from the fitted curve at half-maximal effect
# Outline: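 Human CYP2D6 (5 nM) with 30 uM Luciferin-ME EGE (at Km) in 100 mM KPO4, compound preincubated 10 min, then NADPH regeneration system for 60 min at room temperature. Luciferin read by luminescence; normalized to 1.43 uM quinidine.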
# [6] = target: Mitogen-activated protein kinase 10 (Mus musculus) (UniProt Q61831); assay: JNK3 AlphaScreen Assay (AID 530; active = well fitted curve in either direction with a large enough effect, not every such curve was filed as active;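 also: kinase came from lysate of stimulated human HepG2 cells; signal reports phosphorylation of biotinylated GST-cJun 1-79 at Ser73 with 10 µM ATP; series mostly up to about 57 µM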)
# Outline: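 Room-temperature AlphaScreen kinase assay; pre-activated HepG2 lysate as JNK3 source, biotin-GST-cJun(1-79) substrate, 10 uM ATP, compound 15 min preincubation.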
# [7] = target: Cytochrome P450 2C9 (Homo sapiens) (UniProt P11712); assay: qHTS Assay for Inhibitors and Substrates of Cytochrome P450 2C9 (AID 883); also: nearly all actives have a fitted effect of over 60% in size; also: potency is read from the fitted curve at half-maximal effect
# Outline: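 Turnover of Luciferin-H (100uM, KM) by 10nM human CYP2C9 was measured over 60 min at 37C with NADPH regeneration; inhibitors and some substrates reduce luminescence. Data normalized to sulphaphenazole 57uM.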
# [8] = target: Cytochrome P450 2C19 (Homo sapiens) (UniProt P33261); assay: qHTS Assay for Inhibitors and Substrates of Cytochrome P450 2C19 (AID 899); also: nearly all actives have a fitted effect of over 60% in size; also: potency is read from the fitted curve at half-maximal effect
# Outline: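 Reactions contain 5nM enzyme, 10uM Luciferin-H EGE (KM) and 50mM KPO4; compound preincubates 10 min at 37C, NADPH regeneration starts turnover for 60 min. Luminescence after detection reagent gives activity.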
# [9] = target: Cytochrome P450 3A4 (Homo sapiens) (UniProt P08684); assay: qHTS Assay for Inhibitors and Substrates of Cytochrome P450 3A4 (AID 884); also: potency is read from the fitted curve at half-maximal effect; nearly all actives have a fitted effect of over 50% in size
# Outline: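 20 nM human CYP3A4 with 25 uM Luciferin-PPXE (at KM) in 200 mM KPO4, preincubated 10 min with compound; NADPH regeneration started a 60 min RT reaction. Luciferin detected by luminescence, normalized to 57 uM ketoconazole as full inhibition.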
# [10] = target: Cytochrome P450 3A4 (Homo sapiens) (UniProt P08684); assay: qHTS Assay for Activators of Cytochrome P450 3A4 (AID 885); also: nearly all actives have a fitted effect of over 65% in size
# Outline: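 Quantitative HTS format: compounds preincubated with 20nM human CYP3A4 and Luciferin-PPXE substrate at KM, reaction started by NADPH regeneration, stopped after 60 min, luciferase luminescence read 20 min later.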
# [11] = target: Guanine nucleotide-binding protein G(i) subunit alpha-1 (Homo sapiens) (UniProt P63096); assay: qHTS Assay for Inhibitors of RGS12 GoLoco Motif Activity (Green Fluorophore) (AID 879);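 also: negative values mean loss of peptide binding seen as reduced polarization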
# Outline: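 Fluorescence polarization assay: 50 nM Gαi1 with 10 nM FITC-labeled RGS12 GoLoco peptide in 10 mM Tris pH 7.5, 150 mM NaCl, 0.1 mM GDP, 0.05% NP40, 10 min at room temperature with compound.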
# [12] = target: Muscarinic acetylcholine receptor M1 (Rattus norvegicus) (UniProt P08482); assay: qHTS Assay for Antagonists of Acetylcholine Muscarinic M1 Receptor: Kinetic Measurement of Intracellular Calcium Response (AID 943); also: potency is read from the fitted curve at half-maximal effect; nearly all actives have a fitted effect of over 75% in size
# Outline: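 Intracellular calcium flux, recorded with Fluo-4 in a kinetic plate reader, served as signal; the response to carbachol at EC80 (100 nM final) was taken as maximal over minimal fluorescence after a 10 min compound pre-incubation in rat M1-CHO cells.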
# [13] = target: Muscarinic acetylcholine receptor M1 (Rattus norvegicus) (UniProt P08482); assay: qHTS Assay for Antagonists of Acetylcholine Muscarinic M1 Receptor: Measurement of IP-One Response (AID 944); also: nearly all actives have a fitted effect of over 75% in size
# Outline: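 Steps: plate transfected CHO-M1 cells overnight; add test compound, 10 min; add carbachol (200 nM, EC80) in stimulation buffer with LiCl; incubate 30 min; add labelled IP1 tracer and anti-IP1 antibody in lysis buffer; read HTRF after 10 min.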
# [14] = target: Pyruvate kinase (Leishmania mexicana) (UniProt Q27686); assay: qHTS Validation Assay for Inhibitors of Leishmania Mexicana Pyruvate Kinase (AID 945)
# Outline: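 LmPYK E451W 0.2 nM; 0.5 mM PEP, 0.1 mM ADP, 7 mM MgCl2, 50 mM KCl, imidazole pH 7.2, 0.01% Tween 20, 0.05% BSA; 1 h RT; PKLight luminescence; DMSO-normalized.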
# [15] = target: Pyruvate kinase PKM (Homo sapiens) (UniProt P14618); assay: qHTS Assay for Activators of Human Muscle Pyruvate Kinase (AID 954; active = well fitted curve in the direction sought with a large enough effect, not every such curve was filed as active)
# Outline: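 Enzyme was run at intermediate activity so both inhibitors and activators could be detected. ATP formed from ADP and PEP by 0.1 nM human PKM2 during a 1 h room-temperature incubation was quantified by coupled luciferase luminescence.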
# [16] = target: Alpha-galactosidase (Coffea arabica) (UniProt Q42656); assay: Counterscreen for Glucocerebrosidase Inhibitors: qHTS Assay for Coffee Bean alpha-Galactosidase at pH 4.5 (AID 957); also: series mostly up to about 77 µM
# Outline: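 AC50 values derive from Hill-equation modeling of concentration-response data, normalized to no-enzyme and full-activity controls. The pH 4.5 citrate assay used 2 nM coffee bean enzyme and 80 uM fluorogenic substrate for 20 min.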
# [17] = target: Alpha-galactosidase A (Homo sapiens) (UniProt P06280); assay: Counterscreen for Glucocerebrosidase Inhibitors: qHTS Assay for Human alpha-Galactosidase at pH 4.5 (AID 992)
# Outline: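 Read-out is 4-methylumbelliferone fluorescence (365 nm excitation, 440 nm emission) after a pH 10 NaOH/glycine stop. Reactions held 2 nM enzyme and 80 uM substrate at pH 4.5 for 20 min at room temperature.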
# [18] = target: alpha-glucosidase (Oryza sativa, rice) (UniProt Q653V4); assay: Counterscreen for Glucocerebrosidase Inhibitors: qHTS Assay for Rice alpha-Glucosidase at pH 5.0 (AID 997)
# Outline: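 Rice alpha-glucosidase (4 nM final) with 400 uM 4-methylumbelliferyl-alpha-D-glucopyranoside in citrate buffer pH 5.0, 20 min at room temperature, stopped at pH 10; fluorescence 365/440 nm, compounds 0.7 nM–77 uM, AC50 from Hill fits.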
# [19] = target: Alpha-galactosidase (Coffea arabica) (UniProt Q42656); assay: Counterscreen for Glucocerebrosidase Inhibitors: qHTS Assay for Coffee Bean alpha-Galactosidase at pH 5.9 (AID 998)
# Outline: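 Compounds were titrated from 0.7 nM to 77 uM against green coffee bean alpha-galactosidase (2 nM) using 80 uM fluorogenic 4-methylumbelliferyl substrate. After 20 min at room temperature, reactions were stopped at pH 10 and read by fluorescence.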
# [20] = target: Ubiquitin carboxyl-terminal hydrolase 1 (Homo sapiens) (UniProt O94782); assay: Inhibitors of USP1/UAF1: Pilot qHTS (AID 504865);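 also: rhodamine fluorescence freed from ubiquitin-rhodamine substrate followed over time; top concentration of the series differs between compounds; nearly all actives have a fitted effect of over 35% in size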
# Outline: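 Deubiquitinase activity followed as kinetic rhodamine fluorescence release from 150 nM Ub-Rho. 1 nM USP1/UAF1 with compound, after 15 min room-temperature preincubation, in HEPES pH 7.8 buffer containing TCEP, EDTA, BSA and Tween-20.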
# [21] = target: DNA dC->dU-editing enzyme APOBEC-3G (Homo sapiens) (UniProt Q9HC16); assay: qHTS for inhibitors of Vif-A3G interactions: Validation (AID 588379)
# Outline: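 HeLa cells stably expressing Vif and A3G-eYFP, 700 cells/well, incubated overnight at 37 deg C, then exposed to compound overnight at 37 deg C. Inhibition of Vif-mediated degradation read as increased yellow fluorescence (Ex 488/Em 500-530) by laser-scanning cytometry.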
# Chain of Cytochrome P450 2C19 (Homo sapiens) (P33261 whole entry, looked up): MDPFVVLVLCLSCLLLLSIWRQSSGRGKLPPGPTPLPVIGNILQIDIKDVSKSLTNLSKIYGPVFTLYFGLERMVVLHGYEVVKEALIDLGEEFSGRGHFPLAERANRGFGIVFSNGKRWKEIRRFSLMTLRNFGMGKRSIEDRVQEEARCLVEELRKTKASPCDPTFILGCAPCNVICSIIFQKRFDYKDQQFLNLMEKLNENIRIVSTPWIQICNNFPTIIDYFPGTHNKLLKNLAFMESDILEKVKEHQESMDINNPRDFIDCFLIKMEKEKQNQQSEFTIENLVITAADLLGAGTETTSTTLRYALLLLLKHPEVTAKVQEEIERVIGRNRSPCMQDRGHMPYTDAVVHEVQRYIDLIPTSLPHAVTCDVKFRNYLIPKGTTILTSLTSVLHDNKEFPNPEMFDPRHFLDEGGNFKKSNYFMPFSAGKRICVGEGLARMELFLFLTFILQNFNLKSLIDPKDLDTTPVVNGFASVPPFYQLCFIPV
# Chain of Cytochrome P450 2D6 (Homo sapiens) (P10635 whole entry, looked up): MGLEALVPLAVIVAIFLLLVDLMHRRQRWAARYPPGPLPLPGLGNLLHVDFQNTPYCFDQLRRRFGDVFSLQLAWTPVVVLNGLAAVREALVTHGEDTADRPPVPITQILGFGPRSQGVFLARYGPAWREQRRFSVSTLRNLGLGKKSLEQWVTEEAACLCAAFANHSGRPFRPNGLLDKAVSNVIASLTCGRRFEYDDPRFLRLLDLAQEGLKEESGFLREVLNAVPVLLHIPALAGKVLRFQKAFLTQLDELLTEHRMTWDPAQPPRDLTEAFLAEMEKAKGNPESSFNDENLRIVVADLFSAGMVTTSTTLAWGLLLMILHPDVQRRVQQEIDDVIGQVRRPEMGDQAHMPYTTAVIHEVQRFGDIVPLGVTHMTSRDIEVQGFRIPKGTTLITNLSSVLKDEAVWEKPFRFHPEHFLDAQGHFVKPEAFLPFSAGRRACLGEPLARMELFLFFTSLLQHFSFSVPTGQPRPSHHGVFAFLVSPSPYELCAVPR
# Chain of 3',5'-cyclic-AMP phosphodiesterase 4B (Homo sapiens) (Q07343 whole entry, looked up): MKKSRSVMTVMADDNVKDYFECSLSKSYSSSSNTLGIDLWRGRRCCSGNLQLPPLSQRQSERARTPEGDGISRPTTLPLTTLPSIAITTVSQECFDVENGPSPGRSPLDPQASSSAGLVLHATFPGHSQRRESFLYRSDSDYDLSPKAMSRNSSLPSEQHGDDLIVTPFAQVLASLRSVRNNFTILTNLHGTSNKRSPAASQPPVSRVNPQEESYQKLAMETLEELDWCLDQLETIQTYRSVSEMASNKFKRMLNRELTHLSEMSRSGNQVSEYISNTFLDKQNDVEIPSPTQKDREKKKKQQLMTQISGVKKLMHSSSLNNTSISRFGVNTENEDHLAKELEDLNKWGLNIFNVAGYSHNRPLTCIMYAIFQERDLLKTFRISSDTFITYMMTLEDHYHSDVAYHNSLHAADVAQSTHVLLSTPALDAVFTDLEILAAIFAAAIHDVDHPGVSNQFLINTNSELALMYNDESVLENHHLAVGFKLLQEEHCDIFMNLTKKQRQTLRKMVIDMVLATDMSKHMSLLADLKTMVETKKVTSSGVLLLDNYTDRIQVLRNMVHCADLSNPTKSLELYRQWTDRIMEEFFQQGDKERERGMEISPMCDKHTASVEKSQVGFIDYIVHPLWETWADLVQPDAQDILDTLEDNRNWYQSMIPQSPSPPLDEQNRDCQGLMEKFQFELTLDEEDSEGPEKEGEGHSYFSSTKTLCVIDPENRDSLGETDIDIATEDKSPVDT
# Chain of Cytochrome P450 2C9 (Homo sapiens) (P11712 whole entry, looked up): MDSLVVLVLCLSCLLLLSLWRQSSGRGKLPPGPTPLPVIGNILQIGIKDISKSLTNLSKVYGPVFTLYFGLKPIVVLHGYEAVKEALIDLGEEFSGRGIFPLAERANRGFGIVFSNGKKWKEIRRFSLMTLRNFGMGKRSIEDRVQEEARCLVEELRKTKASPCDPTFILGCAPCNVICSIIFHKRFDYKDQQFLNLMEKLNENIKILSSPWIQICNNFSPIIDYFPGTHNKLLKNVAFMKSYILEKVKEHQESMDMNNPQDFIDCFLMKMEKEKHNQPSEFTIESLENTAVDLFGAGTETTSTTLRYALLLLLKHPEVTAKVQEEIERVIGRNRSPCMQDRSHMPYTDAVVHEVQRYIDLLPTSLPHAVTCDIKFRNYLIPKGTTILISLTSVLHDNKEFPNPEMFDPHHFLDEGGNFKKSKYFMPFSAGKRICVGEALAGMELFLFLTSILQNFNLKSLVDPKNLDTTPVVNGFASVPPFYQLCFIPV
# Chain of Cytochrome P450 3A4 (Homo sapiens) (P08684 whole entry, looked up): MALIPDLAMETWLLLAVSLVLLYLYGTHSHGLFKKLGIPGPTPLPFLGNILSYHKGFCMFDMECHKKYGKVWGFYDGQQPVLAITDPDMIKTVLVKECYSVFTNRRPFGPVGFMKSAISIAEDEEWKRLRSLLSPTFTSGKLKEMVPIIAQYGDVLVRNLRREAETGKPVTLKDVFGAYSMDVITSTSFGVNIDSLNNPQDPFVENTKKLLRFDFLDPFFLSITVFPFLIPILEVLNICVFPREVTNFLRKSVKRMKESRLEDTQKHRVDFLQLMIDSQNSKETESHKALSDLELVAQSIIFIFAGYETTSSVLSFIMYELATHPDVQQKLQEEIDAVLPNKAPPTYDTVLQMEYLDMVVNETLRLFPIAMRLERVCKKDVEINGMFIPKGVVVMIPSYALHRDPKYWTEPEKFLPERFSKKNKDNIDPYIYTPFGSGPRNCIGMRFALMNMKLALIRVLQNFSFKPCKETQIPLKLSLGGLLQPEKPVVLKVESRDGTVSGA
# Chain of Glucocorticoid receptor (Homo sapiens) (P04150 whole entry, looked up, the tested form may be a part): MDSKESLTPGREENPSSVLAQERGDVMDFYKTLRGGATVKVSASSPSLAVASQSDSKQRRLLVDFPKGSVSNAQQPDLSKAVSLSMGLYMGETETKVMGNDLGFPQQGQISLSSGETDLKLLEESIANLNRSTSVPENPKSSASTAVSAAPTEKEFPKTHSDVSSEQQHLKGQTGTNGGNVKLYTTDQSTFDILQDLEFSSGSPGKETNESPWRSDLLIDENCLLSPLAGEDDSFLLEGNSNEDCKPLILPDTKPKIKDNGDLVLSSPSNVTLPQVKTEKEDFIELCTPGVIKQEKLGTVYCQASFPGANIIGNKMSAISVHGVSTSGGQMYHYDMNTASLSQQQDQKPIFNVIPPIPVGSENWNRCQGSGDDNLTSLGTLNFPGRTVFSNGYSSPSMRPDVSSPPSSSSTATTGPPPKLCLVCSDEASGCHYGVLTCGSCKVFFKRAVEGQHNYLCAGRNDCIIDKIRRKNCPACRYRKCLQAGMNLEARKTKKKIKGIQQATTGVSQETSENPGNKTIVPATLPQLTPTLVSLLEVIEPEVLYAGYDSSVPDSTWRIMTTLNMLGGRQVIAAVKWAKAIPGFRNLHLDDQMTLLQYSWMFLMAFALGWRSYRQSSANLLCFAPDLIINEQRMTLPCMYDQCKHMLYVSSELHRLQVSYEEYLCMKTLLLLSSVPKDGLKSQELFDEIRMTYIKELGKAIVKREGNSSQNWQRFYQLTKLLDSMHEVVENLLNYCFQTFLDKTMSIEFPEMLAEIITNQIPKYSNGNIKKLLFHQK
# Chain of Cytochrome P450 1A2 (Homo sapiens) (P05177 whole entry, looked up): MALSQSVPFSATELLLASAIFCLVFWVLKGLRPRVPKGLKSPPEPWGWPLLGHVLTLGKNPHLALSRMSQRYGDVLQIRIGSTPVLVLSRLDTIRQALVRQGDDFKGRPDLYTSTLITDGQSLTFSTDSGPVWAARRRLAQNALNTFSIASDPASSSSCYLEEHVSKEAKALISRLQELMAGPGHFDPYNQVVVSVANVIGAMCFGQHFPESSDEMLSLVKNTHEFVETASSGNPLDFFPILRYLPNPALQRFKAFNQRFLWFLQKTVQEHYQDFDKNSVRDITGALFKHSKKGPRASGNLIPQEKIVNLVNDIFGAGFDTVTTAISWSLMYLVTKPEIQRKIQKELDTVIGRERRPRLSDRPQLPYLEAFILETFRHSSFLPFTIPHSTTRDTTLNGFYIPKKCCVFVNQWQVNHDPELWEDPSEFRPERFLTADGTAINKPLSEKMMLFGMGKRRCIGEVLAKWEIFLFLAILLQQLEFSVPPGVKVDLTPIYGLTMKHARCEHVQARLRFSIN
# Chain of Alpha-galactosidase (Coffea arabica) (Q42656 whole entry, looked up): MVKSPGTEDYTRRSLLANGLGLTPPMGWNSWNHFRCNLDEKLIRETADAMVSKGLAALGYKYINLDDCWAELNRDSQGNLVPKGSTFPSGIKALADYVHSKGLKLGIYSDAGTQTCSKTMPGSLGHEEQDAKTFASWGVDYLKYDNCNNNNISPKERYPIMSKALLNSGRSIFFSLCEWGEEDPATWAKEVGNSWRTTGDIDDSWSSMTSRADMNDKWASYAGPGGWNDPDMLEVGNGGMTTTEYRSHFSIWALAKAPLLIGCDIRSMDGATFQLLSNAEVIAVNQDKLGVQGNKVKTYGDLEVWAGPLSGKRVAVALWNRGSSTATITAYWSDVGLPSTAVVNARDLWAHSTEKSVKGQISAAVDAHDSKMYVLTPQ
# Chain of Muscarinic acetylcholine receptor M1 (Rattus norvegicus) (P08482 whole entry, looked up): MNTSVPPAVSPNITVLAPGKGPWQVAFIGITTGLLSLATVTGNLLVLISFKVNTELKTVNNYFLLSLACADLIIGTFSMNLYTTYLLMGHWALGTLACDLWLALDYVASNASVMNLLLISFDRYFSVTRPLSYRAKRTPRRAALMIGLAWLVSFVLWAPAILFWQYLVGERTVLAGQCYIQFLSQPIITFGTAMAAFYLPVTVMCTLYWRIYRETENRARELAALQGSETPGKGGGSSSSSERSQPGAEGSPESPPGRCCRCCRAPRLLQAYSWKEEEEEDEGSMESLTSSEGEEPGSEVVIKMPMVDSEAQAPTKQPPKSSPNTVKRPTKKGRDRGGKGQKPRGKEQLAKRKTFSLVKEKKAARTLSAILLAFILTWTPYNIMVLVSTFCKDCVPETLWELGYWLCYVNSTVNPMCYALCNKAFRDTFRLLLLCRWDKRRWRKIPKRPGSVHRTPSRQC
smiles,measurement,setting,value
CC(C)C[C@H]1C(=O)N2CCC[C@@H]2[C@]2(O)O[C@](NC(=O)[C@H]3C=C4c5cccc6[nH]cc(c56)C[C@H]4N(C)C3)(C(C)C)C(=O)N12,Potency,[1],31.6 µM (active)
same,Potency,[2],> 46 µM
same,Potency,[3],> 46 µM
same,outcome,[4],inactive
same,Potency,[5],inactive
CC[C@H]1[C@@H]2C[C@@H]3[C@@H]4N(C)c5ccccc5[C@@]45C[C@@H]([C@H]2[C@@H]5O)N3[C@@H]1O,Potency,[1],inactive
same,Potency,[2],> 46 µM
same,Potency,[3],> 46 µM
same,outcome,[6],inactive
same,Potency,[7],inactive
same,Potency,[5],3.16 µM (active)
same,Potency,[8],inactive
COC(=O)[C@@]1(Cc2ccc(F)cc2)[C@H]2c3cc(C(=O)N(C)C)[nH]c3C[C@H]2CN1C(=O)c1ccccc1,Potency,[1],20 µM (active)
same,outcome,[6],inactive
same,outcome,[4],inactive
same,Potency,[9],0.631 µM (active)
CCCc1cc2c(n1Cc1ccc(C)cc1)C(C)C1CN(C(=O)c3ccccc3)C(C)(C(=O)OC)C21 (centres undefined),Potency,[1],7.94 µM (active)
same,outcome,[6],inactive
same,Potency,[9],3.16 µM (active)
same,Potency,[10],inactive
C[C@@]12CC[C@H](O)C[C@@H]1CC[C@H]1[C@H]2C[C@@H](O)[C@]2(C)[C@@H](C3=CC(=O)OC3)CC[C@@]12O,Potency,[1],inactive
same,Potency,[2],> 46 µM
same,Potency,[3],> 46 µM
same,outcome,[6],inactive
same,Potency,[7],inactive
same,Potency,[8],inactive
CC(C)[C@@]1(NC(=O)[C@@H]2C[C@H]3c4cccc5[nH]cc(c45)C[C@@H]3N(C)C2)O[C@@]2(O)[C@H]3CCCN3C(=O)[C@@H](Cc3ccccc3)N2C1=O,Potency,[1],inactive
same,Potency,[2],> 46 µM
same,Potency,[3],> 46 µM
same,outcome,[6],inactive
same,outcome,[4],inactive
same,Potency,[7],1.26 µM (active)
same,Potency,[8],3.16 µM (active)
CCCCCCCCCCCCCC(=O)O[C@H]1[C@@H](C)[C@@]2(O)[C@@H](C=C(CO)C[C@]3(O)C(=O)C(C)=C[C@@H]23)C2C(C)(C)[C@]21OC(C)=O (some centres undefined),Potency,[1],inactive
same,Potency,[2],> 46 µM
same,Potency,[3],> 46 µM
same,outcome,[6],inactive
same,Potency,[11],inactive
same,Potency,[10],inactive
same,Potency,[12],0.02 µM (active)
same,Potency,[13],inactive
same,Potency,[14],inactive
same,outcome,[15],inactive
same,outcome,[16],inactive
same,outcome,[17],inactive
same,outcome,[18],inactive
same,outcome,[19],inactive
c1cc2cc(c1)C[n+]1ccc(c3ccccc31)NCc1ccc(cc1)CNc1cc[n+](c3ccccc13)C2,Potency,[1],inactive
same,Potency,[2],> 46 µM
same,outcome,[4],inactive
same,Potency,[7],2.51 µM (active)
same,Potency,[20],inactive
same,outcome,[21],inactive
CCCC[C@@H]1C[C@H]1C(NP(=O)(c1ccccc1)c1ccccc1)c1ccc(Cl)cc1 (some centres undefined),Potency,[1],inactive
same,outcome,[6],inactive
CCC/C=C(\CCC)C(NP(=O)(c1ccccc1)c1ccccc1)c1ccccc1 (centres undefined),Potency,[1],15.8 µM (active)
same,outcome,[6],inactive
same,Potency,[9],6.31 µM (active)
same,Potency,[10],inactive
O=C(O)[C@H]1C[C@@H]1[C@H](NP(=O)(c1ccccc1)c1ccccc1)c1ccccc1,Potency,[1],inactive
same,outcome,[6],inactive
same,outcome,[4],inactive
CCCc1cc2c(n1Cc1cccc(Cl)c1)C(C)C1CN(C(=O)c3ccccc3)C(C)(C(=O)OC)C21 (centres undefined),Potency,[1],31.6 µM (active)
same,outcome,[6],inactive
same,outcome,[4],inactive
same,Potency,[7],5.01 µM (active)
same,Potency,[9],5.01 µM (active)
same,Potency,[10],inactive
CCN(CC)c1ncnc2c1ncn2[C@@H]1O[C@@H](COP(=O)(O)OP(=O)(O)C(Br)(Br)P(=O)(O)O)[C@H](O)[C@H]1O,Potency,[1],39.8 µM (active)
same,Potency,[2],> 46 µM
same,Potency,[3],> 46 µM
same,outcome,[6],inactive
same,outcome,[4],inactive
same,Potency,[5],0.631 µM (active)
